Experimental data taken from PubChem BioAssay (Tox21).
Results filed as inconclusive are left out. The source made the active and inactive calls. Unless noted, calls come from the whole dose curve.

Experiments:
[1] = Nuclear factor erythroid 2-related factor 2/antioxidant responsive element (Nrf2/ARE) small molecule agonists: qHTS cell viability counter screen in human keratinocytes (AID 1919968; active = well fitted curve in the direction sought with a large enough effect in the repeat runs; an effect the other way counts as inactive or inconclusive; note: nearly all actives have a fitted effect of over 55% in size; note: potency is the fitted concentration of half-maximal effect)
In short: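 HaCaT ARE reporter line, 1,500 cells/well; 5 h settle, 37 C/5% CO2; cpd in DMSO pinned; 23 h exposure; CellTiter-Fluor, 1 h; fluorescence.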

[2] = molecular target: Gonadotropin-releasing hormone receptor (Homo sapiens) (UniProt P30968); test: Human gonadotropin-releasing hormone receptor (GnRHR) small molecule agonists, calcium flux assay in GnRHR-HEK293 cells (AID 1920063); note: nearly all actives have a fitted effect of over 35% in size
Gonadotropin-releasing hormone receptor (Homo sapiens), sequence (P30968 whole entry, looked up): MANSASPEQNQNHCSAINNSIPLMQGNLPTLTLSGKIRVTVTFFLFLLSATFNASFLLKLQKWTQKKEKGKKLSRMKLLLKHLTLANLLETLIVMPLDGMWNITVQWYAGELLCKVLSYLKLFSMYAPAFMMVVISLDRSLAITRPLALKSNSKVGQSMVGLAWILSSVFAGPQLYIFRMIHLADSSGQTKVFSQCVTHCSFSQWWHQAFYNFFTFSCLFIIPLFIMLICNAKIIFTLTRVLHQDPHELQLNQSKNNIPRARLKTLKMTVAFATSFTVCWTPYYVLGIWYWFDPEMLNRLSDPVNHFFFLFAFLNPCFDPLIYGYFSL
In short: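 GnRHR-HEK293, 1500 cells/well, 18 h 37 C/5% CO2; Ca dye 1 h 37 C; cpd pinned (DMSO), agonist mode; kinetic FL 480/540, 3 min, 1 s reads; 15 conc, n=3.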

[3] = molecular target: KiSS-1 receptor (Homo sapiens) (UniProt Q969F8); test: Human kisspeptin (KISS1R) small molecule agonists, calcium flux assay in KISS1R-HEK293 cells (AID 1920064; active = well fitted curve in the direction sought with a large enough effect in the repeat runs; an effect the other way counts as inactive or inconclusive)
KiSS-1 receptor (Homo sapiens), sequence (Q969F8 whole entry, looked up): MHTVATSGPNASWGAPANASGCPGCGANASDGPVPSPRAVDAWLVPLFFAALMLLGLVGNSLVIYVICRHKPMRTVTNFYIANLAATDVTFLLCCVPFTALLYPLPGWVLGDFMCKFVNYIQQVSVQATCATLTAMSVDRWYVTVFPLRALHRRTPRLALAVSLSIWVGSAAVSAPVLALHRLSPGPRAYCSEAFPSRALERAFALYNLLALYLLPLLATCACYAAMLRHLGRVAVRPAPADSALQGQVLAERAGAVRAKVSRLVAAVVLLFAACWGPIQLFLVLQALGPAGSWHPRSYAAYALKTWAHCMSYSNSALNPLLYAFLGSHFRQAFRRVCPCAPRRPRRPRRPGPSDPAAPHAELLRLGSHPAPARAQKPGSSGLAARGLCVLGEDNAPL
In short: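 Stable human KISS1R HEK293 line; 18 h plating, 37 C/5% CO2; calcium dye 1 h 37 C; compound pin transfer; kinetic fluorescence Ex/Em 480/540, 3 min.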

[4] = G protein-coupled receptor (GPCR) small molecule agonists, calcium flux assay: HEK293 wild type cell line counter screen (AID 1920065)
In short: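 Kinetic fluorescence at Ex/Em 480/540, recorded every second over 3 min, served as the read-out after compound addition. Each compound was tested at 15 concentrations in triplicate on cells pre-loaded with calcium dye for 1 h.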

[5] = p53 small molecule agonists, cell-based qHTS assay with human liver microsomes (AID 1963577);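 note: p53 response element beta-lactamase reporter cells with liver microsomes plus NADPH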
In short: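 Metabolically competent format: test substances, human liver microsomes and NADPH (both 0.5 mg/mL final) incubated with p53RE-bla cells 16 h at 37 C. Beta-lactamase reporter signal then quantified by fluorescence.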

[6] = p53 small molecule agonists, cell-based qHTS assay with rat liver microsomes (AID 1963578)
In short: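 Each plate received p53RE-bla cells, then compound, then rat liver microsomes and NADPH (both 0.5 mg/mL final). Plates were held 16 h at 37 C, and beta-lactamase activity was detected with LiveBLAzer over 2 h.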

[7] = p53 small molecule agonists, cell-based qHTS assay with rat liver microsomes: qHTS cell viability counter screen (AID 1963580); note: nearly all actives have a fitted effect of over 45% in size
In short: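 Intracellular ATP, by CellTiter-Glo luminescence, defines viability. HCT-116 p53RE-bla cells, 4,000 per well, were compound-treated in the presence of rat liver microsomes and NADPH for 16 h at 37 C.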

[8] = p53 small molecule agonists, cell-based qHTS assay: qHTS cell viability counter screen (AID 1963581); note: nearly all actives have a fitted effect of over 45% in size
In short: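 HCT-116 p53RE-bla cells, 4,000/well, plated 5 h before compound pin transfer; 16 h at 37 C; bla substrate 2 h RT; then CellTiter-Glo, 30 min RT, luminescence.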

[9] = molecular target: 5-hydroxytryptamine receptor 2A (Homo sapiens) (UniProt P28223); test: 5-hydroxytryptamine receptor 2A (HTR2A) small molecule antagonists, cell-based qHTS assay (AID 1963586); note: nearly all actives have a fitted effect of over 45% in size
5-hydroxytryptamine receptor 2A (Homo sapiens), sequence (P28223 whole entry, looked up): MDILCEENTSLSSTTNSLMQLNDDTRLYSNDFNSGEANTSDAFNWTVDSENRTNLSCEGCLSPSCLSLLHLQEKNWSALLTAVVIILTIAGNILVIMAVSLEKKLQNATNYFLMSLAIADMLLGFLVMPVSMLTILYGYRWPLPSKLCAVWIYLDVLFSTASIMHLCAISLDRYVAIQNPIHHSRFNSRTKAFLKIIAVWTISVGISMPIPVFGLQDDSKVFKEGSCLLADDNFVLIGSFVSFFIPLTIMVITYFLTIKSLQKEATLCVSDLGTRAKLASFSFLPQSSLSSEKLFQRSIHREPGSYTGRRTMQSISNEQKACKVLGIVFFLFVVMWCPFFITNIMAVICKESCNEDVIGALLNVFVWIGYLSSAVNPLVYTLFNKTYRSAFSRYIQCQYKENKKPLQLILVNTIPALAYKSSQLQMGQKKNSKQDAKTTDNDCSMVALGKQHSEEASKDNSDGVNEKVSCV
In short: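 Antagonist-mode intracellular calcium assay: DOI (4 nM) added after 5 min compound pre-incubation at room temperature to dye-loaded HTR2A-CHO cells. Fluorescence followed for 3 min, sampled every second.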

[10] = molecular target: 5-hydroxytryptamine receptor 2A (Homo sapiens) (UniProt P28223); test: 5-hydroxytryptamine receptor 2A (HTR2A) small molecule agonists, cell-based qHTS assay (AID 1963587); note: nearly all actives have a fitted effect of over 30% in size; note: potency is the fitted concentration of half-maximal effect
In short: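 Kinetic calcium-flux fluorescence (2 min, 1 sec intervals) after compound addition in agonist mode. HTR2A-CHO cells were cultured 18 h, then dye-loaded 1 h at 37 C.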

[11] = molecular target: Muscarinic acetylcholine receptor M1 (Homo sapiens) (UniProt P11229); test: Cholinergic receptor muscarinic 1 (CHRM1) small molecule antagonists, cell-based qHTS assay (AID 1963588); note: nearly all actives have a fitted effect of over 40% in size; note: potency is the fitted concentration of half-maximal effect
Muscarinic acetylcholine receptor M1 (Homo sapiens), sequence (P11229 whole entry, looked up): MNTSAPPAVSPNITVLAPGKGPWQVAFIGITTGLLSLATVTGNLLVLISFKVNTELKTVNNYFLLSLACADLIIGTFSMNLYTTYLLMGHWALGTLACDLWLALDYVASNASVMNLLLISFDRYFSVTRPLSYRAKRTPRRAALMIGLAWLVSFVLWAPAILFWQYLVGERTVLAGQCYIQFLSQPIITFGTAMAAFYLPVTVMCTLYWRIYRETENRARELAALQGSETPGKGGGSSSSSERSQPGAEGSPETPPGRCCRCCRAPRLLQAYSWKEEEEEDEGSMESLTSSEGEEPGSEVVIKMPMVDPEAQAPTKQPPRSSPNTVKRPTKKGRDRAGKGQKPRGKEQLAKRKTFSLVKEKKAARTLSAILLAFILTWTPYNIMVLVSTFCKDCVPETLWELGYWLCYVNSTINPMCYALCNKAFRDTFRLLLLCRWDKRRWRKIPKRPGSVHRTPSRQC
In short: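 CHRM1-CHO calcium-flux assay, antagonist mode. Cells were seeded 18 h, dye-loaded 1 h at 37 C and given compound for 5 min at RT, then acetylcholine was added at 50nM. FDSS fluorescence was read 3 min; 15 concentrations, three runs.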

[12] = molecular target: Muscarinic acetylcholine receptor M1 (Homo sapiens) (UniProt P11229); test: Cholinergic receptor muscarinic 1 (CHRM1) small molecule agonists, cell-based qHTS assay (AID 1963589); note: nearly all actives have a fitted effect of over 35% in size
In short: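 Human M1 in stable CHO line; 18 h plating, 1 h dye load 37 C; cpd added (agonist mode); Ca2+ fluorescence kinetic read, 1 s intervals; 15 conc, 3 runs.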

[13] = cAMP Responsive Elements (CRE) small molecule antagonists, cell-based qHTS assay (AID 1963591; active = well fitted inhibition curve with a large enough effect in the signal ratio in the repeat runs, not every such curve was filed as active; the % refers to the signal ratio)
In short: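 Beta-lactamase reporter read by FRET substrate (LiveBLAzer B/G) after 2 h at room temperature. CRE-bla HEK293T cells had received compound plus 0.25 uM (final) NKH477 for 3 h at 37 °C.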

[14] = molecular target: Beta-2 adrenergic receptor (Homo sapiens) (UniProt P07550); test: Adrenergic beta2 receptor (ADRB2) small molecule antagonists, cell-based qHTS assay (AID 1963592); note: series mostly up to about 92 µM; nearly all actives have a fitted effect of over 50% in size
Beta-2 adrenergic receptor (Homo sapiens), sequence (P07550 whole entry, looked up): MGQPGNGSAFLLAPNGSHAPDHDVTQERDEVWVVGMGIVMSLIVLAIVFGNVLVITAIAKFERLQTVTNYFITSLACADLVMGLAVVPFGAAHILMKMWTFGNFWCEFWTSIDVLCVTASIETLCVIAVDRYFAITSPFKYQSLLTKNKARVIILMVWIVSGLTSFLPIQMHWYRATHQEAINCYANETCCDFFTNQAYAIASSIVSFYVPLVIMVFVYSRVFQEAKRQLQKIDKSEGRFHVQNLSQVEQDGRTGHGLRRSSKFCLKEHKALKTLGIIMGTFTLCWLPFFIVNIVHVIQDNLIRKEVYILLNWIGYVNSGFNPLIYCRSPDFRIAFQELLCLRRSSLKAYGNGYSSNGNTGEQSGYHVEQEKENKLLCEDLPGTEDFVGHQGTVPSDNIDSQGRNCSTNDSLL
In short: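 Cells (CHO, stable ADRB2 overexpression) incubated 18-20hr at 37C; compounds added from DMSO; agonist mix (1nM isoproterenol, 100uM IBMX, 25uM Ro-20-1724) added; 0.5hr RT; d2-cAMP and anti-cAMP-cryptate added; 1hr RT; 665/615 nm read.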

[15] = molecular target: Beta-2 adrenergic receptor (Homo sapiens) (UniProt P07550); test: Adrenergic beta2 receptor (ADRB2) small molecule agonists, cell-based qHTS assay (AID 1963593);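 note: CHO cells stably overexpressing human ADRB2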
In short: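 CHO cells stably over-expressing ADRB2 were plated overnight at 37C, then dosed with compounds plus a stimulation mix containing 100uM IBMX and 25uM Ro-20-1724 for 0.5hr at room temperature. cAMP was measured by HTRF competition, 1hr.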

[16] = molecular target: D(2) dopamine receptor (Homo sapiens) (UniProt P14416); test: Dopamine D2 receptor (DRD2) small molecule agonists, cell-based qHTS assay (AID 1963594); note: nearly all actives have a fitted effect of over 35% in size
D(2) dopamine receptor (Homo sapiens), sequence (P14416 whole entry, looked up): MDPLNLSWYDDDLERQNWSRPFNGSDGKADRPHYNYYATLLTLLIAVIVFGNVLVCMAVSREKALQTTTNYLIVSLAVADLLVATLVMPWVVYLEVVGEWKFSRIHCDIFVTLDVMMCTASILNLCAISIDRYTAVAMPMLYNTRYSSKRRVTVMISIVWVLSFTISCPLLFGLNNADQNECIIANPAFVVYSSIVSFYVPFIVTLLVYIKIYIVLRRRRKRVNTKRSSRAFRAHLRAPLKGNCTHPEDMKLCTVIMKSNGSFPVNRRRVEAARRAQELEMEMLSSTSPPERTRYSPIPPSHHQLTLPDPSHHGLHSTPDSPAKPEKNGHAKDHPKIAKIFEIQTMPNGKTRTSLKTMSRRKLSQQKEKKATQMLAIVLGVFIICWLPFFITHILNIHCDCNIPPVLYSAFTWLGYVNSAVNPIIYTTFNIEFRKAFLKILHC
In short: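 cAMP accumulation in DRD2-HEK293 cells measured by HTRF after 1 h detection; compounds added 10 min before NKH477 (200nM […]) forskolin-analogue stimulation, 30 min at room temperature, with Ro20-1724 present at 0.1 mM final.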

[17] = molecular target: D(2) dopamine receptor (Homo sapiens) (UniProt P14416); test: Dopamine D2 receptor (DRD2) small molecule antagonists, cell-based qHTS assay (AID 1963595; active = well fitted inhibition curve with a large enough effect in the signal ratio in the repeat runs, with a control signal flat; the % refers to the signal ratio)
In short: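 Readout: HTRF cAMP, cAMP-d2 competing with cellular cAMP for anti-cAMP cryptate, read after 1 h. Cells: DRD2-HEK293. Conditions: 0.1 mM Ro20-1724, 12 nM quinpirole, 200 nM NKH477, 30 min RT.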

[18] = p53 small molecule agonists, cell-based qHTS assay (AID 1963582; active = well fitted activation curve with a large enough effect in the signal ratio in the repeat runs, not every such curve was filed as active; the % refers to the signal ratio)
In short: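 Reporter line: p53RE-bla. Pre-incubation 5 h, 37 C, 5% CO2; compound (DMSO, pin tool) 16 h, 37 C; B/G FRET substrate 2 h RT; fluorescence intensity read.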

[19] = cAMP Responsive Elements (CRE) small molecule agonists, cell-based qHTS assay (AID 1963590)
In short: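 HEK 293T CRE-bla, 2,000 cells/well, 18 h preincubation 37 C/5% CO2; cpds (DMSO) pinned, 3 h; LiveBLAzer B/G FRET substrate, 2 h RT.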

[20] = p53 small molecule agonists, cell-based qHTS assay with human liver microsomes: qHTS cell viability counter screen (AID 1963579); note: nearly all actives have a fitted effect of over 45% in size
In short: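 Tox21 library compounds, delivered from DMSO stocks, were tested on p53RE-bla cells together with 0.5 mg/mL human liver microsomes and 0.5 mg/mL NADPH (final) over 16 h at 37 C; CellTiter-Glo luminescence served as the cytotoxicity measure.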
% is set by controls: 0 for no effect and ±100 for the full control effect.

CCCCCCCCCCC(=O)O
inactive: Potency [1] | Potency [2] | outcome [3] | outcome [4] | Potency [5] | Potency [6] | Potency [7] | Potency [8] | Potency [9] | Potency [10] | Potency [11] | Potency [12] | Potency [13] | Potency [14] | Potency [15] | Potency [16] | Potency [17]

CCOc1ccccc1N
inactive: Potency [1] | Potency [2] | outcome [3] | outcome [4] | Potency [5] | Potency [6] | Potency [7] | Potency [8] | Potency [18] | Potency [10] | Potency [12] | Potency [14] | Potency [16] | Potency [17]

CC/C=C\CCOC(=O)c1ccccc1O
inactive: Potency [1] | Potency [2] | outcome [3] | outcome [4] | Potency [5] | Potency [6] | Potency [8] | Potency [18] | Potency [9] | Potency [10] | Potency [11] | Potency [12] | Potency [19] | Potency [13] | Potency [14] | Potency [15] | Potency [16] | Potency [17]

O=C(O)COCC(=O)O
inactive: Potency [2] | outcome [3] | outcome [4] | Potency [5] | Potency [6] | Potency [20] | Potency [7] | Potency [8] | Potency [18] | Potency [9] | Potency [10] | Potency [11] | Potency [12] | Potency [19] | Potency [13] | Potency [14] | Potency [16]

CC(=O)N[C@@H](CCC(N)=O)C(=O)O
inactive: Potency [1] | outcome [3] | outcome [4] | Potency [5] | Potency [6] | Potency [20] | Potency [7] | Potency [8] | Potency [18] | Potency [10] | Potency [11] | Potency [12] | Potency [19] | Potency [13] | Potency [14] | Potency [17]

O=S(O)(O)=S
inactive: activity change, negative = cytotoxicity [1] -0.897% [at 8.39 µM] | activity change [2] 4.24% [at 5.22 µM, hits give high values] | activation [3] -0.115% [at 6.97 µM] | activation [4] 0.868% [at 5.23 µM] | activation [5] 0.289% [at 5.99 µM] | activation [6] -2.47% [at 5.99 µM] | activity change, negative = cytotoxicity [8] -0.464% [at 5.99 µM] | activation [18] -3.63% [at 5.99 µM] | activity, negative = inhibition [9] 5.27% [at 5.62 µM] | activation [10] 7.09% [at 7.02 µM] | activity, negative = inhibition [11] 0.0869% [at 5.58 µM] | activation [12] -0.0505% [at 6.97 µM] | activity change, negative = inhibition [13] -0.372% [at 8.39 µM] | activity change, negative = inhibition [14] 6.54% [at 8.39 µM] | activation [16] -2.24% [at 8.39 µM]

Cc1c(C)c2c(c(C)c1OC(=O)CCC(=O)OCCO)CC[C@@](C)(CCC[C@H](C)CCC[C@H](C)CCCC(C)C)O2
active: Potency [1] 26.6 µM
inactive: Potency [2] | outcome [3] | outcome [4] | Potency [5] | Potency [20] | Potency [7] | Potency [18] | Potency [9] | Potency [10] | Potency [14] | Potency [16] | Potency [17]

CCOC(=O)c1ccc(I)cc1
inactive: Potency [1] | Potency [2] | outcome [3] | Potency [5] | Potency [6] | Potency [20] | Potency [7] | Potency [8] | Potency [18] | Potency [11] | Potency [12] | Potency [19] | Potency [13] | Potency [14] | Potency [16] | Potency [17]

Nc1ccc(Cl)cc1[N+](=O)[O-]
inactive: Potency [1] | outcome [3] | outcome [4] | Potency [6] | Potency [20] | Potency [7] | Potency [8] | Potency [18] | Potency [9] | Potency [10] | Potency [11] | Potency [12] | Potency [19] | Potency [13] | Potency [14] | Potency [16] | Potency [17]

CCOC(=O)/C=C/C(=O)OCC
inactive: Potency [1] | Potency [2] | outcome [3] | Potency [5] | Potency [6] | Potency [20] | Potency [7] | Potency [8] | Potency [18] | Potency [9] | Potency [10] | Potency [11] | Potency [12] | Potency [19] | Potency [14] | Potency [16]

c1ccc(C[P+](c2ccccc2)(c2ccccc2)c2ccccc2)cc1
active: Potency [11] 4.72 µM
inactive: Potency [1] | Potency [2] | outcome [3] | outcome [4] | Potency [5] | Potency [20] | Potency [8] | Potency [9] | Potency [10] | Potency [12] | Potency [14] | Potency [15] | Potency [16] | Potency [17]

O=C(O)CCNC(=O)c1ccccc1
inactive: Potency [1] | Potency [2] | outcome [3] | Potency [5] | Potency [6] | Potency [20] | Potency [7] | Potency [8] | Potency [18] | Potency [19] | Potency [13] | Potency [14] | Potency [15] | Potency [16]

CC(=O)O[C@@H]1C(=O)O[C@@H]2[C@H]1OC(=O)[C@@H]2OC(C)=O
active: Potency [10] 0.756 µM
inactive: Potency [1] | Potency [2] | outcome [3] | outcome [4] | Potency [6] | Potency [20] | Potency [7] | Potency [8] | Potency [9] | Potency [11] | Potency [12] | Potency [19] | Potency [13] | Potency [14] | Potency [15] | Potency [16] | Potency [17]
